In PubChem BioAssay (NCATS):
Values joined by “and” are separate entries in the source; they are usually repeats but may differ in a detail not shown here. Equal entries are not always repeated. Results filed as inconclusive are left out. More than one record can exist for a structure, and the calls need not agree. Active and inactive are the calls of the source. Unless noted, calls follow the shape of the dose curve; as a rule, active = well fitted curve in the direction sought with a large enough effect; inconclusive = small, poorly fitted or top-dose-only effect, or another doubt; inactive = no such curve, though single readings can be large; an effect the other way counts as inactive or inconclusive.

How the values were obtained:
[1] = Cellular Toxicity (caspase-3) SHSY5Y (AID 657)
In short: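 Cells plated and incubated 5 h at 37 °C, dosed over a concentration range, incubated 16 h, then given Caspase-Glo 3/7 reagent for 1 h at room temperature before luminescence reading. Staurosporine (10 uM) defined full stimulation.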

[2] = Cellular Toxicity (caspase-3) SK-N-SH (AID 661);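 also: 0% = DMSO basal and 100% = 10 µM staurosporine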
In short: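 Human neuroblastoma SK-N-SH, 1500 cells/well, 5 hr pre-incubation, then compound 16 hr, 37 °C. Caspase-Glo 3/7 reagent, 1 hr RT, luminescence. Norm. to DMSO/10 uM staurosporine; Hill-fit AC50.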

[3] = MultiTox-Fluor Cytotoxicity Assay - LYMP1-003 - Dead Cells (AID 961); also: nearly all actives have a fitted effect of over 70% in size; also: potency is read from the fitted curve at half-maximal effect
In short: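 LYMP1-003 human lymphoblastoid cells (2500/well) exposed to compound 16 h at 37 C in complete medium; dead-cell protease read with bis-AAF-R110 fluorescence (Ex/Em 485/520) after 60 min at room temperature. Normalized to DMSO and 15 uM tetraoctylammonium bromide; AC50 from Hill fit.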

[4] = Cell Viability - LYMP2-005 (AID 967); also: potency is read from the fitted curve at half-maximal effect
In short: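 qHTS viability screen in LYMP2-005 cells: 24 h at 37 C with compound, ATP luminescence via CellTiter-Glo, AC50 from Hill curves.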

[5] = Cell Viability - LYMP2-009 (AID 968); also: nearly all actives have a fitted effect of over 55% in size; also: potency is read from the fitted curve at half-maximal effect
[6] = Cell Viability - LYMP2-011 (AID 969);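 also: cells exposed to compound for 24 hours; nearly all actives have a fitted effect of over 60% in size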; also: potency is read from the fitted curve at half-maximal effect
In short: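 2500 cells/well, 5 hr 37 C; compound added, 24 hr 37 C; CellTiter-Glo 30 min RT; luminescence. qHTS concentration-response, Hill-equation AC50. Tetraoctylammonium bromide positive control.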

[7] = Cell Viability - LYMP2-017 (AID 972);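 also: cells exposed to compound for 24 hours at 37 °C; nearly all actives have a fitted effect of over 55% in size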; also: potency is read from the fitted curve at half-maximal effect
In short: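 2500 cells/well, 5 h 37 C; cpd 24 h 37 C in complete medium; CellTiter-Glo, 30 min RT; luminescence (ATP). AC50 via Hill fit, qHTS.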

[8] = Cell Viability - LYMP2-021 (AID 974);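 also: compound exposure lasts 24 hours at 37 °C; nearly all actives have a fitted effect of over 55% in size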; also: potency is read from the fitted curve at half-maximal effect
In short: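 Plate 2500 lymphoblastoid cells per well and incubate 5 hr at 37 C. Add compounds over a concentration range and incubate 24 hr at 37 C. Add CellTiter-Glo, wait 30 min at room temperature, read luminescence.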

[9] = Cell Viability - LYMP2-023 (AID 975);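 also: cells exposed to compound for 24 hours at 37 °C; nearly all actives have a fitted effect of over 55% in size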; also: potency is read from the fitted curve at half-maximal effect
In short: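 2500 cells/well, 5 hr 37 C; cpd 24 hr 37 C; CellTiter-Glo, 30 min RT; luminescence. qHTS conc-response, Hill fit -> AC50. Pos ctrl tetraoctylammonium bromide.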

[10] = Cell Viability - LYMP2-007 (AID 979);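 also: cells exposed to compound for 24 h before reading; nearly all actives have a fitted effect of over 60% in size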; also: potency is read from the fitted curve at half-maximal effect
In short: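 Luminescent ATP signal (CellTiter-Glo) serves as the viability read-out after 24 hr compound treatment of lymphoblastoid cells in complete medium at 37 C. Concentration-response data were fitted to the Hill equation to give AC50 values.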

[11] = Cell Viability - LYMP2-012 (AID 982); also: potency is read from the fitted curve at half-maximal effect
[12] = Cell Viability - LYMP2-020 (AID 986); also: nearly all actives have a fitted effect of over 55% in size; also: potency is read from the fitted curve at half-maximal effect
In short: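 Luminescent ATP signal (CellTiter-Glo, 30 min at room temperature) is the read-out after 24 h compound treatment of lymphoblastoid cells at 37 C. AC50 values come from Hill-equation fits across concentrations.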

[13] = Cell Viability - LYMP1-002 - Assay at 40 hr (AID 994); also: nearly all actives have a fitted effect of over 60% in size; also: potency is read from the fitted curve at half-maximal effect
In short: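 Luminescent ATP signal served as the viability readout, with decreases taken as toxicity. Cells were treated with compounds across a concentration range for 40 hours at 37 C, and AC50 values came from standard Hill modeling.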

[14] = molecular target: Voltage-gated inwardly rectifying potassium channel KCNH2 (Homo sapiens) (UniProt Q12809); test: qHTS Assay for Small Molecule Inhibitors of the Human hERG Channel Activity (AID 588834);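 also: lower thallium flux fluorescence means stronger hERG block; nearly all actives have a fitted effect of over 50% in size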; also: potency is read from the fitted curve at half-maximal effect
In short: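 Measured: FluxOR fluorescence after thallium stimulation in U2OS cells transduced with hERG by baculovirus. Compounds pre-incubated around 10 min; medium Opti-MEM with 2% FCS. AC50 from Hill equation.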

[15] = qHTS assay for small molecule activators of the p53 signaling pathway (AID 651743; active = well fitted activation curve with a large enough effect in the signal ratio, not every such curve was filed as active; the % refers to the signal ratio; also: potency is read from the fitted curve at half-maximal effect; as to activation: series mostly up to about 92 µM; % of control where 0% means no effect); details: HCT-116 p53RE-bla, beta-lactamase FRET ratio, 16 h; activation: stronger effect = higher value
In short: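 p53RE-bla HCT-116 cells carrying a beta-lactamase reporter under p53 response elements were exposed to compounds for 16 hours at 37 C. Reporter activity read as fluorescence after 2 hours at room temperature with LiveBLAzer B/G FRET substrate.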

[16] = qHTS assay for small molecule agonists of the antioxidant response element (ARE) signaling pathway measured by Nrf2-dependant transcriptional activity (AID 720636; active = well fitted curve in the direction sought with a large enough effect in the repeat runs; an effect the other way counts as inactive or inconclusive; also: potency is read from the fitted curve at half-maximal effect; as to activation: % of control where 0% means no effect)
In short: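 ARE-luc HepG2 cells carrying an Nrf2-responsive luciferase reporter, in medium with 1% dialyzed FBS, exposed to compound for 16 hr at 37 C, 5% CO2. Luminescence read 30 min after ONE-Glo addition.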

[17] = qHTS assay for small molecule antagonists of the retinoid-related orphan receptor gamma (ROR-gamma) signaling pathway - cell viability counter screen (AID 720652; active = well fitted curve in the direction sought with a large enough effect in the repeat runs; an effect the other way counts as inactive or inconclusive;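 also: compound exposure lasted 16 hr before ATP read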; also: potency is read from the fitted curve at half-maximal effect)
In short: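 Luminescence from CellTiter-Glo after 30 min at room temperature reported cellular ATP as the cytotoxicity measure. Cells were the CHO reporter line with doxycycline-induced ROR-gamma expression, exposed to compound for 16 hr at 37 C.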

[18] = qHTS assay for cell viability of the p53RE-bla HCT-116 cell line (AID 743292); also: nearly all actives have a fitted effect of over 55% in size; also: potency is read from the fitted curve at half-maximal effect
In short: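 CellSensor p53RE-bla HCT-116 cells (4,000/well) pre-incubated 5 h at 37 C, then exposed to compounds in DMSO for 16 h at 37 C. Viability read as ATP content by CellTiter-Glo luminescence after 30 min at room temperature.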

[19] = molecular target: Mitogen-activated protein kinase 10 (Mus musculus) (UniProt Q61831); test: JNK3 AlphaScreen Assay (AID 530; active = well fitted curve in either direction with a large enough effect, not every such curve was filed as active;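 also: kinase came from lysate of stimulated human HepG2 cells; signal reports phosphorylation of biotinylated GST-cJun 1-79 at Ser73 with 10 µM ATP; series mostly up to about 57 µM; % is scaled to controls: 0 for no effect and ±100 for the full control effect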)
In short: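 Pre-activated (IL-1β/TNFα) JNK3 in HepG2 lysates phosphorylates biotin-GST-cJun(1-79), 10 uM ATP; anti-phospho-cJun(Ser73) AlphaScreen read at room temperature, pH 7.6 Tris buffer. Compounds pre-incubated 15 min as titrations.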

[20] = qHTS assay for small molecule disruptors of the mitochondrial membrane potential - 5 hr assay (AID 651755; calls by dose curve; also: nearly all actives have a fitted effect of over 40% in size; also: potency is read from the fitted curve at half-maximal effect)
In short: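 HepG2 cells (2,000/well), attached overnight, exposed to compound 5 hr at 37C, then Mito-MPS dye 30 min. Fluorescence read for monomers (490/535 nm) and aggregates (540/590 nm).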

Voltage-gated inwardly rectifying potassium channel KCNH2 (Homo sapiens), sequence (Q12809 whole entry, looked up): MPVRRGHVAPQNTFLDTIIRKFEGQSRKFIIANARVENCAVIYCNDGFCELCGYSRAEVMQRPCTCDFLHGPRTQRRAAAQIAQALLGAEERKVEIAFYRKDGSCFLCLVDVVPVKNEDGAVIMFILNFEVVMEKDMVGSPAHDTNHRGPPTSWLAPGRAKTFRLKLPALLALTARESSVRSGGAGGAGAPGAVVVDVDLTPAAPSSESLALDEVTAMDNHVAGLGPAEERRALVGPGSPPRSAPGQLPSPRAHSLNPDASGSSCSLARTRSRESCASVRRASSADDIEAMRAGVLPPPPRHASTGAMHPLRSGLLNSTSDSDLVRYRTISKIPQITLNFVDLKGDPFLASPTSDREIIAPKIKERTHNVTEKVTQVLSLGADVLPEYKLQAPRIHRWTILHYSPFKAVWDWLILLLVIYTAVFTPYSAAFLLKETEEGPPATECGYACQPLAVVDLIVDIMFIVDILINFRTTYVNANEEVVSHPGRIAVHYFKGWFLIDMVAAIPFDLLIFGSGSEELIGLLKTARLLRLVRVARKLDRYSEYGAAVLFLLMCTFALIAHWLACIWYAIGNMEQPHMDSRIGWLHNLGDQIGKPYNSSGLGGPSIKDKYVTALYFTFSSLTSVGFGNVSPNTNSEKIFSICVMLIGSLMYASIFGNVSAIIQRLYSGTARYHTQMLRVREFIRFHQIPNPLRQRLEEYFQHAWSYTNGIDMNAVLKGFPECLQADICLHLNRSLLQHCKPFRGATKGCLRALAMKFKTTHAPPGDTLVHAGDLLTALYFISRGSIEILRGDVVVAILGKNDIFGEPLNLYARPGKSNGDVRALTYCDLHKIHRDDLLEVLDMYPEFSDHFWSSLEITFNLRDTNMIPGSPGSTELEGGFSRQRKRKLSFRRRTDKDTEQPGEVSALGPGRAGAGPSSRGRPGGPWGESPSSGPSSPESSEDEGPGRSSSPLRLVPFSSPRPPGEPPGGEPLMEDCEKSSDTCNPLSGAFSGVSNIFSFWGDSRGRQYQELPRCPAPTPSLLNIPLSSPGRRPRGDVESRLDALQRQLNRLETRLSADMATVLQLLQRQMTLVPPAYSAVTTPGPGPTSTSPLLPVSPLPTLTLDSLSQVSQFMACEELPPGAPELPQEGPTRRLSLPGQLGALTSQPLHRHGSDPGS

C#CCO
inactive: Potency [1] | outcome [2] | Potency [3] | Potency [4] | Potency [5] | Potency [6] | Potency [7] | Potency [8] | Potency [9] | Potency [10] | Potency [11] | Potency [12] | Potency [13] | Potency [14] | activation [15] 0.794% | Potency [16] | Potency [17] | Potency [18]

O=[N+]([O-])c1cc(C(F)(F)F)cc([N+](=O)[O-])c1Cl
inactive: outcome [19] | Potency [1] | Potency [3] | Potency [4] | Potency [13] | Potency [14] | Potency [20] | Potency [16] | Potency [18]
active: Potency [5] 31.6 µM | Potency [6] 39.8 µM | Potency [7] 31.6 µM | Potency [8] 31.6 µM | Potency [9] 39.8 µM | Potency [10] 39.8 µM | Potency [11] 31.6 µM | Potency [12] 31.6 µM | Potency [17] 66.8 µM

Oc1cc2c(cc1O)[C@H]1c3ccccc3CN[C@@H]1CC2
inactive: outcome [19]

CCCCCCCCn1sccc1=O
active: Potency [3] 7.94 µM | Potency [4] 3.98 µM | Potency [5] 5.01 µM | Potency [6] 6.31 µM | Potency [7] 3.98 µM | Potency [8] 3.98 µM | Potency [9] 6.31 µM | Potency [10] 2.51 µM | Potency [11] 3.98 µM | Potency [12] 3.98 µM | Potency [13] 15.8 µM
inactive: Potency [1] | outcome [2] | activation [15] -5.11% | Potency [20] | Potency [18]

c1ccc2cc3c(cc2c1)-c1cccc2cccc-3c12
active: Potency [15] 6.31 µM and 8.91 µM | Potency [20] 6.68 µM | Potency [16] 9.44 µM and 8.63 µM
inactive: Potency [1] | outcome [2] | Potency [3] | Potency [4] | Potency [5] | Potency [6] | Potency [7] | Potency [8] | Potency [9] | Potency [10] | Potency [11] | Potency [12] | Potency [13] | Potency [14] | Potency [17]

N#CSCSC#N
active: Potency [3] 25.1 µM | Potency [4] 5.01 µM | Potency [5] 5.01 µM | Potency [6] 6.31 µM | Potency [7] 5.01 µM | Potency [8] 5.01 µM | Potency [9] 6.31 µM | Potency [10] 6.31 µM | Potency [11] 5.01 µM | Potency [12] 5.01 µM | Potency [13] 31.6 µM | Potency [14] 31.6 µM | Potency [15] 25.1 µM | Potency [17] 9.44 µM | Potency [18] 50.1 µM
inactive: Potency [20] | Potency [16]

FC(F)(F)c1ccc(Cl)cc1
inactive: outcome [19] | Potency [1] | outcome [2] | Potency [3] | Potency [4] | Potency [5] | Potency [6] | Potency [7] | Potency [8] | Potency [9] | Potency [10] | Potency [11] | Potency [12] | Potency [13] | Potency [14] | activation [15] -2.63% and 1.33% | Potency [20] | Potency [16] | Potency [17] | Potency [18]

C(=NC1CCCCC1)=NC1CCCCC1
inactive: outcome [19] | Potency [1] | outcome [2] | Potency [3] | Potency [4] | Potency [13] | activation [15] 5% | Potency [20] | Potency [16] | Potency [18]

C[C@@H]1O[C@@H](O[C@H]2C[C@@H](O)[C@]3(CO)[C@@H]4[C@@H](O)C[C@]5(C)[C@H](C6=CC(=O)OC6)CC[C@@]5(O)[C@H]4CC[C@@]3(O)C2)[C@H](O)[C@H](O)[C@@H]1O
inactive: outcome [19]

Oc1c(Cl)cc(Cl)cc1Cl
inactive: activation [15] -6.01% and -1.45%

O=C1C2(Cl)C3(Cl)C4(Cl)C(Cl)(Cl)C5(Cl)C3(Cl)C1(Cl)C5(Cl)C24Cl (stereo not drawn)
inactive: Potency [1] | outcome [2] | Potency [11] | Potency [12] | Potency [16]
70.8 µM (active) and inactive: Potency [18]
active: Potency [3] 31.6 µM and 39.8 µM | Potency [4] 39.8 µM | Potency [5] 50.1 µM | Potency [6] 63.1 µM | Potency [7] 50.1 µM | Potency [9] 50.1 µM | Potency [10] 39.8 µM and 50.1 µM | Potency [13] 25.1 µM and 50.1 µM | Potency [14] 17.8 µM and 28.2 µM | Potency [20] 4.22 µM and 9.44 µM | Potency [17] 26.6 µM and 29.8 µM

COP(=O)(OC)O/C(=C\Cl)c1cc(Cl)c(Cl)cc1Cl
active: Potency [11] 50.1 µM
inactive: outcome [19] | outcome [2] | Potency [3] | Potency [5] | Potency [6] | Potency [9] | Potency [12] | Potency [13] | Potency [14] | activation [15] -0.853% | Potency [17] | Potency [18]

[CH3][Hg][Cl]
inactive: outcome [2]
active: Potency [5] 5.01 µM | Potency [6] 3.98 µM | Potency [7] 3.16 µM | Potency [8] 3.16 µM | Potency [9] 5.01 µM | Potency [10] 3.98 µM | Potency [11] 3.16 µM | Potency [12] 2.51 µM | Potency [14] 25.1 µM | Potency [20] 66.8 µM | Potency [17] 10.6 µM

CN(C)c1ccc(N=O)cc1
inactive: outcome [19] | Potency [1] | outcome [2] | Potency [14] | activation [15] -1.31% | Potency [18]
active: Potency [3] 3.98 µM | Potency [4] 0.794 µM | Potency [5] 1 µM | Potency [6] 2 µM | Potency [7] 1 µM | Potency [8] 0.794 µM | Potency [9] 1.26 µM | Potency [10] 0.794 µM | Potency [11] 0.631 µM | Potency [12] 1.26 µM | Potency [13] 6.31 µM | Potency [16] 26.6 µM

O=[N+]([O-])C(Br)Br
active: Potency [4] 25.1 µM | Potency [5] 12.6 µM | Potency [6] 12.6 µM | Potency [7] 7.94 µM | Potency [8] 10 µM | Potency [9] 12.6 µM | Potency [10] 10 µM | Potency [11] 12.6 µM | Potency [12] 12.6 µM | Potency [14] 50.1 µM | Potency [17] 18.8 µM
inactive: Potency [1] | outcome [2] | Potency [3] | Potency [13] | activation [15] 12.3% | Potency [20] | Potency [18]
